Assay results published in PubChem BioAssay (NCI).
The panel holds about 79,000 compounds, 15% with a hit somewhere; the sample as a whole holds those more often. A number with no mark means an inactive call. The source made the active and inactive calls. Rule as the data show it: active = growth inhibition above about 70%; inactive = the rest.

What was measured:
[1] = NCI Yeast Anticancer Drug Screen. Data for the rad50 strain (AID 155);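 also: 0% = growth of vehicle-only cultures of the same strain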; conditions: S. cerevisiae rad50 strain growth inhibition, active compounds read high
How it was run: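 Genetically altered yeast (DNA repair pathway); compound treatment; growth inhibition vs vehicle ctrl.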

[2] = NCI Yeast Anticancer Drug Screen. Data for the mec2-1 strain (AID 157); conditions: S. cerevisiae mec2-1 strain, active compounds read high
How it was run: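 Growth inhibition is read against vehicle-treated controls after compound exposure of the mec2-1 yeast strain, which is defective in DNA damage repair or cell cycle control.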

[3] = NCI Yeast Anticancer Drug Screen. Data for the sgs1 mgt1 strain (AID 161);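 also: 0% = growth of cultures given vehicle only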; conditions: S. cerevisiae sgs1 mgt1 strain, active compounds read high
How it was run: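 Compounds are added to genetically altered yeast, and growth is compared with cultures given vehicle alone to give percent inhibition.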

[4] = NCI Yeast Anticancer Drug Screen. Data for the cln2 rad14 strain (AID 165);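 also: 0% = growth equal to vehicle treated cultures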; conditions: S. cerevisiae cln2 rad14 strain, active compounds read high
How it was run: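 Growth inhibition, relative to vehicle-treated controls, is the read-out. The test organism is a yeast strain with defined genetic alterations, cln2 rad14.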

[5] = NCI Yeast Anticancer Drug Screen. Data for the bub3 strain (AID 167); conditions: S. cerevisiae bub3 mutant strain, active compounds read high
How it was run: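 Yeast carrying a defined mutation is treated with each compound, and growth is compared with that of vehicle-exposed cells to give inhibition.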

[6] = NCI Yeast Anticancer Drug Screen. Data for the mlh1 rad18 strain (AID 175); conditions: S. cerevisiae mlh1 rad18 strain growth inhibition, active compounds read high
How it was run: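 Cells of a genetically altered yeast strain, deficient in DNA damage repair, were treated with compound. Their growth was then compared with that of vehicle-treated cultures to give inhibition.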

[7] = at 5.0 µM (retest, dose inferred, filed as 0.5)
[8] = at 50.0 µM (retest, dose inferred, filed as 5.0)

| SMILES | growth inhibition [1, 7] | growth inhibition [1, 8] | growth inhibition ([1]; at 50.0 µM) | growth inhibition [2, 7] | growth inhibition [2, 8] | growth inhibition ([2]; at 50.0 µM) | growth inhibition [3, 7] | growth inhibition [3, 8] | growth inhibition ([3]; at 50.0 µM) | growth inhibition [4, 7] | growth inhibition [4, 8] | growth inhibition ([4]; at 50.0 µM) | growth inhibition [5, 7] | growth inhibition [5, 8] | growth inhibition ([5]; at 50.0 µM) | growth inhibition [6, 7] | growth inhibition [6, 8] | growth inhibition ([6]; at 50.0 µM) |
| --- | --- | --- | --- | --- | --- | --- | --- | --- | --- | --- | --- | --- | --- | --- | --- | --- | --- | --- |
| O=C1c2cc(Br)cc(Br)c2NCCC1(Br)Br | 99% (active) | 98% (active) | 97.7% (active) | 98% (active) | 100% (active) | 99.1% (active) | 100% (active) | 99% (active) | 97.8% (active) | 99% (active) | 98% (active) | 98% (active) | 99% (active) | 98% (active) | 97.5% (active) | 100% (active) | 98% (active) | 98.5% (active) |
| COC(=O)C(C#N)C(c1ccccc1)c1c[nH]c2ccccc12 (configuration not stated) | -3% | 75% (active) | 77.2% (active) | -4% | 59% | 16.3% | -5% | 63% | 55.7% | -52% | 82% (active) | 24.1% | -7% | 71% (active) | -4.8% | -14% | 89% (active) | 71% (active) |
| Clc1ccc(SSc2ccc(Cl)cn2)nc1 | 5% | 69% | 78.2% (active) | 6% | 96% (active) | 96.3% (active) | 17% | 96% (active) | 57.9% | -4% | 51% | 20.6% | -3% | 97% (active) | 82.8% (active) | 11% | 92% (active) | 81.1% (active) |
| N#CC(C(=O)C(N)=O)c1ccc(Cl)cc1Cl (configuration not stated) | 0% | -2% | 82.2% (active) | 1% | 6% | 99.6% (active) | 1% | 0% | 99.6% (active) | -4% | 8% | 91.3% (active) | -1% | 21% | 96.6% (active) | -3% | 2% | 99.2% (active) |
| Cn1c2ccccc2c2cc3cnccc3cc21 | -98% | 95% (active) | 98.5% (active) | -50% | 73% (active) | 96.4% (active) | -57% | 82% (active) | 92.6% (active) | -55% | 88% (active) | 96.3% (active) | -68% | 89% (active) | 90.8% (active) | -164% | 93% (active) | 98.7% (active) |
| CCCCCCc1c(Cl)nc(Cl)nc1Cl | -1% | 56% | 65.8% | 1% | 43% | 26.2% | -6% | 41% | 63.5% | 0% | 15% | -46.6% | -1% | 33% | 25.1% | -2% | 66% | 87.2% (active) |
| CCCCCC[C@@H](O)C/C=C\CCCCCCCC(=O)OCCCC | -2% | -7% | 23.6% | -4% | -7% | 26.1% | -1% | -5% | 23.6% | -3% | -8% | 75.8% (active) | -6% | -7% | 24.6% | 0% | 1% | 23.9% |
| Nc1cc2c(c[n+](CCCBr)c3ccccc23)c2ccccc12 | 41% | 98% (active) | 66.8% | 23% | 99% (active) | 64.6% | 58% | 99% (active) | 68.2% | 46% | 98% (active) | 33.1% | 52% | 99% (active) | 46.5% | 24% | 98% (active) | 71.1% (active) |
| O=[N+]([O-])c1ccc(C2=Nn3c(nnc3-c3ccc(Cl)cc3)SC2)o1 | 19% | 83% (active) | 66.5% | 10% | 44% | 37.7% | 29% | 73% (active) | 62.1% | -2% | 94% (active) | 65.5% | 12% | 93% (active) | 55.9% | 30% | 91% (active) | 79.3% (active) |
| CCCCCCCCN(CCCCCCCC)CC(O)c1cc(-c2ccc(Cl)cc2)nc2c(Cl)cccc12 (configuration not stated) | 1% | 5% | 19.1% | -1% | 1% | 25.2% | -3% | 20% | 35.6% | -4% | -13% | 45.4% | 2% | 12% | 6.6% | 3% | 4% | 33.5% |
| COCCNC(=O)C1C(=O)N(CCOC)C(=O)/C1=N/N (configuration not stated) | 1% | -1% | -33.3% | 1% | 5% | 0.6% | 8% | -1% | 13.6% | -2% | 6% | 35% | 0% | 20% | -0.25% | -3% | -2% | 5.5% |
| O=C1/C(=C/c2ccccc2)CN(C(=O)C(F)(F)F)C/C1=C\c1ccccc1 | 63% | 84% (active) | 65.3% | 43% | 80% (active) | 40% | 52% | 94% (active) | 46% | 41% | 78% (active) | 42.2% | 53% | 93% (active) | 55.1% | 66% | 92% (active) | 53.6% |
| COc1ccc2[nH]c3ccc4cc[n+](CCN5CCC(C6CCN(CC[n+]7ccc8ccc9[nH]c%10ccc(OC)cc%10c9c8c7)CC6)CC5)cc4c3c2c1 | 69% | 98% (active) | 90.4% (active) | 57% | 98% (active) | 93.5% (active) | 29% | 98% (active) | 90.1% (active) | 34% | 96% (active) | 91.1% (active) | 22% | 96% (active) | 91.1% (active) | 77% (active) | 97% (active) | 90.5% (active) |
| Cc1ccccc1NCc1ccccc1Cl | -141% | 98% (active) | 99% (active) | -55% | 99% (active) | 99.5% (active) | -66% | 99% (active) | 98.5% (active) | -83% | 99% (active) | 99% (active) | -65% | 99% (active) | 99.5% (active) | -105% | 98% (active) | 96.7% (active) |
| [O-][n+]1c2ccccc2cc2c1c1ccccc1n2O | -1% | 1% | 20.1% | 0% | 0% | 5.2% | -7% | -3% | 17.7% | 4% | 8% | 46.4% | 6% | 4% | 0.45% | -4% | -5% | 13.9% |
| Cn1cnc(=S)c2[nH]cnc21 | -1% | -2% | 10.9% | -3% | -4% | -0.45% | -2% | -5% | -4.55% | -2% | -4% | 59.6% | 0% | -5% | -8.5% | -4% | -1% | 4.05% |
| O=C1/C(=C\c2ccc(Cl)cc2Cl)Sc2scc(-c3cccc([N+](=O)[O-])c3)[n+]21 | 17% | 98% (active) | 85.6% (active) | 36% | 99% (active) | 86.1% (active) | 69% | 98% (active) | 89.9% (active) | 28% | 97% (active) | 88.5% (active) | 96% (active) | 97% (active) | 85.5% (active) | 23% | 99% (active) | 90.9% (active) |
| OC(OC/C(I)=C(/I)COC(O)C(Cl)(Cl)Cl)C(Cl)(Cl)Cl (configuration not stated) | 28% | 96% (active) | 97.2% (active) | 34% | 94% (active) | 96.9% (active) | -2% | 86% (active) | 94.8% (active) | -10% | 70% (active) | 76.7% (active) | 1% | 94% (active) | 93.1% (active) | 13% | 95% (active) | 97.1% (active) |
| CC[n+]1c(/C=C/c2ccc(N(C)C)cc2)ccc2ccccc21 | -5% | 99% (active) | 99% (active) | 23% | 99% (active) | 99.2% (active) | -2% | 99% (active) | 98% (active) | -5% | 98% (active) | 99% (active) | 1% | 99% (active) | 98.8% (active) | 13% | 99% (active) | 98.5% (active) |
